{"source": "PubChem BioAssay AID463173", "about": "(ICCB-Longwood Screening Facility, Harvard Medical School, 2010)", "note": "The whole screen tested about 52,000 compounds, of which about 4,300 (8.3%) were called active. Rule as the data show it: active = survival mostly below about 52% (no sharp cut-off); inactive = mostly above about 56%. The full list was thinned out, with actives kept by preference.", "data": [{"tested_on": "DeltatarO mutant", "assay": "S. aureus survival, RN4220 and DeltatarO strains – OD600, teichoic acid synthesis inhibitors, primary screen (AID 463173)", "details": "S. aureus RN4220 wild type/DeltatarO growth, OD600, 18 h, stronger effect = lower value, screened at 18.75 µg/mL (by protocol)", "values": [{"smiles": "COCCn1c(C)cc(O)c(C(c2ccccc2)N2CCN(c3ccccc3)CC2)c1=O", "note": "(stereo not drawn)", "survival": "49% (inactive)"}, {"smiles": "Cc1nn(CCC(=O)Nc2cccc(C#N)c2)c(C)c1S(=O)(=O)N1CCCCC1", "survival": "88% (inactive)"}, {"smiles": "Cc1ccc(-c2ccc(=O)n(C(C)C(=O)Nc3ccccc3Cl)n2)cc1C", "note": "(stereo not drawn)", "survival": "66% (inactive)"}, {"smiles": "CC(=O)c1cccc(-n2c(CCC(=O)O)ccc2-c2ccccc2)c1", "survival": "74% (inactive)"}, {"smiles": "COc1cccc(CNC(=O)C2CCC(CNS(=O)(=O)c3ccc(Br)s3)CC2)c1", "note": "(stereo not drawn)", "survival": "71% (inactive)"}, {"smiles": "C#CCn1c(COc2ccccc2C)nc2ccccc21", "survival": "111% (inactive)"}, {"smiles": "CNC(=O)c1ccc(Nc2nnc(-c3ccc(C)c(S(=O)(=O)N4CCOCC4)c3)c3ccccc23)cc1", "survival": "61% (inactive)"}, {"smiles": "Cc1cc(C(=O)NCC(=O)O)c(C)o1", "survival": "76% (inactive)"}, {"smiles": "CCOC(=O)c1cc2c(=O)n3ccccc3nc2n(Cc2ccco2)c1=NC(=O)c1ccc(F)cc1", "survival": "43% (active)"}, {"smiles": "Cc1ccc(C(=O)NCC(c2cccnc2)N2CCc3ccccc32)cc1C", "note": "(stereo not drawn)", "survival": "55% (inactive)"}, {"smiles": "Cc1cc(=O)c2c(ccc3ccccc32)[nH]1", "survival": "91% (inactive)"}, {"smiles": "CCOc1ccc(Cn2c(=O)oc3ccccc32)cc1", "survival": "117% (inactive)"}, {"smiles": "Cc1ccc(S(=O)(=O)N=C2SCCCS2)cc1", "survival": "91% (inactive)"}, {"smiles": "Cc1cccc(N2CCN(C(=O)Cn3nc(C)n4cccc4c3=O)CC2C)c1", "note": "(stereo not drawn)", "survival": "90% (inactive)"}, {"smiles": "N#CC(C#N)=C(C#N)c1cc2c([nH]1)CCCC2", "survival": "81% (inactive)"}, {"smiles": "O=C(O)C1C2C=CC(C2)C1C(=O)NCCO", "note": "(stereo not drawn)", "survival": "82% (inactive)"}, {"smiles": "COc1ccc(-c2cc(-c3ccccc3)nc(SCC(=O)CC(=O)OC(C)C)c2C#N)cc1", "survival": "55% (inactive)"}, {"smiles": "Cc1ccc(C)c(N2CCN(C(=O)C3CCCN(Cc4nc(-c5cccc(Cl)c5)oc4C)C3)CC2)c1", "note": "(stereo not drawn)", "survival": "78% (inactive)"}, {"smiles": "Cc1ccc(C)c(NC(=O)Cn2cc(C(=O)c3ccco3)c3ccccc32)c1", "survival": "64% (inactive)"}, {"smiles": "Cc1cc(C)c(NC(=O)c2cc(S(=O)(=O)NCCC3=CCCCC3)ccc2F)c(C)c1", "survival": "85% (inactive)"}, {"smiles": "Cc1ccc(NC(=O)CN(Cc2ccccc2)S(=O)(=O)c2ccc3nc(C)sc3c2)c(C)c1", "survival": "83% (inactive)"}, {"smiles": "COc1ccc(OC)c(NC(=O)c2nc(SCc3ccccc3F)ncc2Cl)c1", "survival": "70% (inactive)"}, {"smiles": "CCOc1ccc(C(=O)Nc2ccc3oc(-c4ccncc4)nc3c2)cc1", "survival": "74% (inactive)"}, {"smiles": "O=c1c(NCc2cccs2)nccn1-c1ccccc1", "survival": "68% (inactive)"}, {"smiles": "N#Cc1c(-n2ncnc2-c2ccc(Br)cc2)sc2c1CCCCC2", "survival": "2% (active)"}, {"smiles": "Cc1nc(C)c(-c2ccc(SCC(=O)Nc3ccc(F)c(F)c3)nn2)s1", "survival": "102% (inactive)"}, {"smiles": "Cc1ccc(C(=O)c2oc3ccccc3c2NC(=O)c2cc(-c3ccc(Cl)cc3)on2)cc1", "survival": "87% (inactive)"}, {"smiles": "Cc1ccc(NC(=O)Cn2c(=O)oc3cc(S(=O)(=O)N4CCCC4)ccc32)cc1F", "survival": "113% (inactive)"}, {"smiles": "CCc1nn(CC(=O)NC(C)CC)c(=O)c2cc3c(OC)cccc3n12", "note": "(stereo not drawn)", "survival": "128% (inactive)"}, {"smiles": "CC(=O)Nc1ccc(NC(=O)C(c2ccccc2)N2Cc3ccccc3C2=O)cc1", "note": "(stereo not drawn)", "survival": "119% (inactive)"}, {"smiles": "COCCNC(=O)CSc1nc(-c2ccc(F)cc2)[nH]c1-c1ccc(Cl)cc1", "survival": "71% (inactive)"}, {"smiles": "Cc1cccc(N2CCN(C(=O)CCc3nnc4n(CC(C)C)c(=O)c5ccccc5n34)CC2)c1C", "survival": "74% (inactive)"}, {"smiles": "CCOC(=O)C1CCN(C(=O)Cn2ncc3c4ccccc4n(Cc4ccccc4F)c3c2=O)CC1", "survival": "84% (inactive)"}, {"smiles": "COc1ccc2c(c1)c1c(c(=O)n(Cc3ccccc3)c(=O)n1CC(=O)Nc1ccc(C)cc1C)n2C", "survival": "-2% (active)"}, {"smiles": "Cc1ccc(NC(=O)c2nnn(Cc3cccc(C(F)(F)F)c3)c2N)c(C)c1", "survival": "86% (inactive)"}, {"smiles": "CCCOc1ccc(C(=O)Nc2cccc(NC(=O)c3cccc(Cl)c3)c2)cc1", "survival": "70% (inactive)"}, {"smiles": "Cc1cccc(CN2CCC(CNC(=O)c3c(C)oc4ncnc(N5CCCCC5)c34)CC2)c1", "survival": "77% (inactive)"}, {"smiles": "Cc1cccc(CN2C(=O)c3ccccc3Sc3ccc(C(=O)N4CCCC4)cc32)c1", "survival": "83% (inactive)"}, {"smiles": "CCc1c(C)sc2c1CCN(C(=O)Nc1cc(C)ccc1OC)C2c1ccc(F)cc1", "note": "(stereo not drawn)", "survival": "144% (inactive)"}, {"smiles": "C=CCc1cccc2cc(-c3nc4ccc(C)cc4[nH]3)c(=O)oc12", "survival": "0% (active)"}, {"smiles": "O=CN(Cc1ccco1)C1(C(=O)NC2CCCCC2)CCCCC1", "survival": "76% (inactive)"}, {"smiles": "CSc1ncc(C(=O)NCc2cccc(F)c2)c(-c2ccccc2)n1", "survival": "70% (inactive)"}, {"smiles": "CCN(CC)C(=O)c1sc2c(c1C)c(=O)n(-c1ccccc1)c(=O)n2Cc1cc(=O)n2ccccc2n1", "survival": "47% (active)"}, {"smiles": "CCOc1ccc(C2Nc3ccccc3-c3nnc(SCc4ccccc4)nc3O2)cc1OC", "note": "(stereo not drawn)", "survival": "50% (inactive)"}, {"smiles": "Cc1nc2nc(SCC(=O)NC3CCCCC3)nn2c(C)c1Cc1ccccc1Cl", "survival": "25% (active)"}, {"smiles": "CC1CCC(NC(=O)c2ccc3c(c2)N(Cc2ccccc2)C(=O)c2ccccc2S3=O)CC1", "note": "(stereo not drawn)", "survival": "104% (inactive)"}, {"smiles": "Cc1ccc2nc(-c3c[nH]c4ccccc34)c(Nc3ccccc3)n2c1", "survival": "78% (inactive)"}, {"smiles": "Cc1ccc(-c2nn3c(-c4ccc(C)cc4)nnc3c3ccccc23)cc1", "survival": "20% (active)"}, {"smiles": "O=C(c1ccccc1Cl)n1nc(-c2cccnc2)nc1NCc1ccc(F)cc1", "survival": "55% (inactive)"}, {"smiles": "O=C(NCc1ccc(Cl)cc1)c1ccc2c(c1)NC(=O)C(CS(=O)(=O)Cc1ccccc1Cl)N2", "note": "(stereo not drawn)", "survival": "94% (inactive)"}, {"smiles": "O=C(Nc1ccccc1C(=O)OCc1cc(=O)n2ccsc2n1)c1ccc(Cl)cc1", "survival": "76% (inactive)"}, {"smiles": "COCCCN1C(=O)c2[nH]nc(-c3ccccc3O)c2C1c1ccc(OC)cc1", "note": "(stereo not drawn)", "survival": "53% (inactive)"}, {"smiles": "Cc1cc2nc(N(Cc3cccnc3)C(=O)c3ccc(Cl)s3)sc2cc1C", "survival": "32% (active)"}, {"smiles": "COc1ccc(NC(=O)c2c(C)oc3ccc(O)c(CN4CCC(C)CC4)c23)cc1", "survival": "57% (inactive)"}, {"smiles": "CCOC(=O)c1cnc2ccc(C)cc2c1Nc1ccc(OCc2ccccc2Cl)cc1", "survival": "2% (active)"}, {"smiles": "CC(=O)c1ccc(N2CCN(C(=O)CCn3cnc4onc(-c5ccc(F)cc5)c4c3=O)CC2)cc1", "survival": "-5% (active)"}, {"smiles": "Cc1cccc(NC(=O)CS(=O)(=O)c2cccc3nsnc23)c1", "survival": "74% (inactive)"}, {"smiles": "Cc1ccccc1NC(=O)c1c(NC(=O)c2ccco2)sc2c1CCC(C(C)(C)C)C2", "note": "(stereo not drawn)", "survival": "74% (inactive)"}, {"smiles": "CCn1c(SCc2ccccc2C)nc(=O)c2c(C(=O)OC)cc(C3CC3)nc21", "survival": "71% (inactive)"}, {"smiles": "COC(=O)c1cc2sc(Cl)cc2n1Cc1nc(-c2ccc(OC)cc2)oc1C", "survival": "72% (inactive)"}, {"smiles": "O=C(CSc1ncc2c(n1)-c1cc(Cl)ccc1N(Cc1ccccc1)S2(=O)=O)NCc1ccccc1", "survival": "89% (inactive)"}, {"smiles": "Cc1cccc(C)c1OCCCn1c(CCNC(=O)C2CCCCC2)nc2ccccc21", "survival": "1% (active)"}, {"smiles": "COC(=O)c1cccc(NC(=O)Nc2cc(C(=O)NCc3cccc(F)c3)ccc2N2CCCC2)c1", "survival": "91% (inactive)"}, {"smiles": "Cc1ccc2c(c1)-c1onc(C(=O)N(C)c3cccc(C(F)(F)F)c3)c1CO2", "survival": "108% (inactive)"}, {"smiles": "Cn1c(/C(C#N)=C/C2CC=CCC2)nc2ccccc21", "note": "(stereo not drawn)", "survival": "78% (inactive)"}, {"smiles": "CCc1ccccc1NC(=O)CCn1cccn1", "survival": "135% (inactive)"}, {"smiles": "Cc1ccc(-c2cn3c(n2)sc2cc(C(=O)N4CCCCC4)ccc23)cc1", "survival": "79% (inactive)"}, {"smiles": "Cc1ccc(C)c(CN2C(=O)c3ccccc3Sc3ccc(C(=O)NCCCOC(C)C)cc32)c1", "survival": "89% (inactive)"}, {"smiles": "CCOC(=O)c1c(NC(=O)c2cc(-c3ccc(OC)c(OC)c3)on2)sc2c1CCCC2", "survival": "52% (inactive)"}, {"smiles": "CCOC(=O)c1ccc(N2C(=O)c3n[nH]c(-c4ccco4)c3C2c2ccc(F)cc2)cc1", "note": "(stereo not drawn)", "survival": "22% (active)"}, {"smiles": "CCOc1cc(-c2nc(-c3ccc(Br)cc3)no2)cc(OCC)c1OCC", "survival": "118% (inactive)"}, {"smiles": "O=C(Nc1ccc(O)c(-c2nc3ccccc3o2)c1)c1sc2ccccc2c1Cl", "survival": "105% (inactive)"}, {"smiles": "CCN(C(=O)CSc1nnc(Cn2nnc3ccccc32)o1)c1nc(-c2ccccc2)cs1", "survival": "80% (inactive)"}, {"smiles": "Cc1cccn2c(=O)c3cc(C#N)c(=O)n(-c4nnc(SCc5ccccc5F)s4)c3nc12", "survival": "70% (inactive)"}, {"smiles": "Cc1oc(-c2cccc(Cl)c2)nc1CN1CCCC(C(=O)NCc2ccc(Cl)cc2)C1", "note": "(stereo not drawn)", "survival": "-1% (active)"}, {"smiles": "CCc1noc(-c2ccc(N(C)Cc3ccc(OC)cc3)c([N+](=O)[O-])c2)n1", "survival": "75% (inactive)"}, {"smiles": "COc1ccc(Cl)cc1NC(=O)N1CCC(CN2CCCCCC2)CC1", "survival": "79% (inactive)"}, {"smiles": "CCCCN(CC)CCCNC(=O)c1cc2c(-c3ccc(OC)c(OC)c3)nn(C)c2s1", "survival": "140% (inactive)"}, {"smiles": "COc1cc(C2CC(=O)c3cnc(N4CCN(CCO)CC4)nc3C2)cc(OC)c1OC", "note": "(stereo not drawn)", "survival": "92% (inactive)"}, {"smiles": "CCCSc1nc2sc3c(c2c(=O)n1-c1ccccc1)CCC(C)C3", "note": "(stereo not drawn)", "survival": "2% (active)"}, {"smiles": "O=S1(=O)C=C(Sc2nnnn2-c2ccccc2)c2ccccc21", "survival": "4% (active)"}, {"smiles": "COc1ccc(-c2noc(COc3ccc(Br)cc3C)n2)cc1OC", "survival": "33% (active)"}, {"smiles": "CC(C)(C)C(=O)N1CCCC(c2nc3c(nnn3Cc3ccc(C(C)(C)C)cc3)c(=O)[nH]2)C1", "note": "(stereo not drawn)", "survival": "1% (active)"}, {"smiles": "Cc1ccccc1OCc1nnc(SCC(=O)N(Cc2ccccc2)C(C)(C)C)o1", "survival": "59% (active)"}, {"smiles": "CSc1ccc(CCNC(=O)CCCn2c(=O)c3cccn3c3ccccc32)cc1", "survival": "42% (active)"}, {"smiles": "CCCSCCCNC(=O)c1ccc2c(c1)sc1nc(-c3ccc(OCC)cc3)cn12", "survival": "55% (inactive)"}, {"smiles": "CCN1C(=O)/C(=C\\C=C2/N(CC)c3ccc(C(=O)OC)cc3N2CC)SC1=S", "survival": "78% (inactive)"}, {"smiles": "Cc1ccc(-c2nnn(CCC(=O)NC(C)(C)C)n2)cc1", "survival": "91% (inactive)"}, {"smiles": "COc1ccc(C(C(=O)NCc2ccccc2)N(C(=O)Cn2nnc3ccccc32)c2ccc(OC)cc2)cc1", "note": "(stereo not drawn)", "survival": "60% (inactive)"}, {"smiles": "O=C(Nc1ccc(S(=O)(=O)N2CCC(c3nc4ccccc4s3)CC2)cc1)c1ccc(F)cc1", "survival": "63% (inactive)"}, {"smiles": "CCOC(=O)CC(NC(=O)c1cc2cc(OC)ccc2oc1=O)c1ccc(OC)cc1", "note": "(stereo not drawn)", "survival": "74% (inactive)"}, {"smiles": "CCCCOc1ccc(CN2C(=O)C(=O)c3cc(C)ccc32)cc1OC", "survival": "122% (inactive)"}, {"smiles": "CCc1ccc2oc(C(=O)Nc3cc(C)ccc3C)cc(=O)c2c1", "survival": "52% (inactive)"}]}]}
